The results in this text go back to PMC7862700, “An all-to-all approach to the identification of sequence-specific readers for epigenetic DNA modifications on cytosine”.

Assay in all cases: DAPPL (digital affinity profiling via proximity ligation, sequencing); 10 mM Tris-HCl pH 7.5, 50 mM NaCl, 1 mM DTT, 4% glycerol, room temperature, 30 min; GST-TFs on glutathione beads, 16-mer random dsDNA library, 0.1% formaldehyde crosslink after washing; high values mean tight binding
One assay addresses T1, FLI1 (Homo sapiens, UniProt Q01543 1-452).
T1 sequence: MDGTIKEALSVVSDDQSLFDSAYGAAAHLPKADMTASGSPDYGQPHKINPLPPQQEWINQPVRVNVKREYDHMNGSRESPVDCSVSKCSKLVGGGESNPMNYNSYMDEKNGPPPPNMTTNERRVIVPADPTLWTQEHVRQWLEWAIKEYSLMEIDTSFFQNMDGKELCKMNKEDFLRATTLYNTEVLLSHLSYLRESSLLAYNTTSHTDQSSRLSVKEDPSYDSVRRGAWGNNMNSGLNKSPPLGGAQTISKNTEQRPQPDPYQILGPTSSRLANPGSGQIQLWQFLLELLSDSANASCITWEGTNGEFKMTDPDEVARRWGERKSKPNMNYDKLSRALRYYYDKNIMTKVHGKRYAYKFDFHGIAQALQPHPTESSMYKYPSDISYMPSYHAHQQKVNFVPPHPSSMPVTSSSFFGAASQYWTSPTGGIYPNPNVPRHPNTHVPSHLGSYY
The note with it: protein: recombinant; tags: N-terminal GST; dsDNA, one strand shown. Put shortly: (§1)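 A tag-only sample was pooled with DNA-barcoded human transcription factors that had been expressed in yeast as GST fusions and captured on glutathione beads. The pools were incubated for 30 min at room temperature with 200 nmole of a random double-stranded 16-mer DNA library in Tris/NaCl/DTT/glycerol buffer, then washed, crosslinked with 0.1% formaldehyde, proximity-ligated (BsaI/T4 ligase, 1 h, 37 °C), PCR-amplified and sequenced on an Illumina NextSeq500. Binding signal is each hexamer's read frequency for a factor divided by its frequency for the tag-only sample.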

For a further assay, the target named is T2, ELK1 (Homo sapiens, UniProt P19419 1-428).
T2 sequence: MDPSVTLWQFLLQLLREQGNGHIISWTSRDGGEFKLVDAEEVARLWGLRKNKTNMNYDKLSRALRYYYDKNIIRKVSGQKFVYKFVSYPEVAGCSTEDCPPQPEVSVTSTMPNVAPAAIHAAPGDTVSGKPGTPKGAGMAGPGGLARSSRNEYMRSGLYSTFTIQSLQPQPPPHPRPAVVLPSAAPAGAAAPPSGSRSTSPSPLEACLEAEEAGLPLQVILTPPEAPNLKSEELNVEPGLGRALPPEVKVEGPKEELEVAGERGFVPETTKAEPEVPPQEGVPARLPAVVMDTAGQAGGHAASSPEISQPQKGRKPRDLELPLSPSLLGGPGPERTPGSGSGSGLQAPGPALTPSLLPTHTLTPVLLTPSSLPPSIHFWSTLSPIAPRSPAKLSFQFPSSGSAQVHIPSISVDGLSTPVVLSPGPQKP
The settings on record: protein: recombinant; tags: N-terminal GST; dsDNA, one strand shown. Put shortly: as §1

The target of a further assay is T3, GABPA (Homo sapiens, UniProt Q06546 1-454).
T3 sequence: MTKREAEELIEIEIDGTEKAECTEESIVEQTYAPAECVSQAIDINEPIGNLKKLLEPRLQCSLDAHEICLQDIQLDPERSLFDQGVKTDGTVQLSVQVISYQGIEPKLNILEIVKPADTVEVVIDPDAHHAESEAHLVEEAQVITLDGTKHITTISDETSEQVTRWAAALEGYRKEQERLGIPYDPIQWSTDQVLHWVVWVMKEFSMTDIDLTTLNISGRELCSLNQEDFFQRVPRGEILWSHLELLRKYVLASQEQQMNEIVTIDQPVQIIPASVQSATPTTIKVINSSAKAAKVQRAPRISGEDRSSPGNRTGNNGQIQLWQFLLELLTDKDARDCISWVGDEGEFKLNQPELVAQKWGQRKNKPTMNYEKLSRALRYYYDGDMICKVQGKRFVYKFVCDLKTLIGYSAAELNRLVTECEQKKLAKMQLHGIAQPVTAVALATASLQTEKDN
The settings on record: protein: recombinant; tags: N-terminal GST; dsDNA, one strand shown. The essentials:
as §1

A further assay concerns the target T4, ERG (Homo sapiens, UniProt P11308 1-479).
T4 sequence: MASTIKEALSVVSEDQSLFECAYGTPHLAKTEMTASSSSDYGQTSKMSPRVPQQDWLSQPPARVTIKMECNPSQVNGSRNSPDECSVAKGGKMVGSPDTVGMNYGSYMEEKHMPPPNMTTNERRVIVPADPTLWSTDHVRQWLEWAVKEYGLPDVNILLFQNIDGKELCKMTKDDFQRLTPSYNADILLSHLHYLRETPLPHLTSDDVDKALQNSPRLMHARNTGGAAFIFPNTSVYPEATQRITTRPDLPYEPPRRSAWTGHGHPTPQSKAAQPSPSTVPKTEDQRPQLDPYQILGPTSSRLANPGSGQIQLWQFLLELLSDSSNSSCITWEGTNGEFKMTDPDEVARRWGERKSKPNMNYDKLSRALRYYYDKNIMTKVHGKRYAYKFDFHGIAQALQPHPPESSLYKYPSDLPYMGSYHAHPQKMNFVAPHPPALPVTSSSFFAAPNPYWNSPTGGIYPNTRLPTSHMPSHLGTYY
The settings on record: protein: recombinant; tags: N-terminal GST; dsDNA, one strand shown. The essentials: as §1

In the next assay the target is ELF1 (Homo sapiens, UniProt P32519 1-619). The note with it: protein: recombinant; tags: N-terminal GST; dsDNA, one strand shown. The essentials: as §1
Sequence of ELF1 (P32519 whole entry): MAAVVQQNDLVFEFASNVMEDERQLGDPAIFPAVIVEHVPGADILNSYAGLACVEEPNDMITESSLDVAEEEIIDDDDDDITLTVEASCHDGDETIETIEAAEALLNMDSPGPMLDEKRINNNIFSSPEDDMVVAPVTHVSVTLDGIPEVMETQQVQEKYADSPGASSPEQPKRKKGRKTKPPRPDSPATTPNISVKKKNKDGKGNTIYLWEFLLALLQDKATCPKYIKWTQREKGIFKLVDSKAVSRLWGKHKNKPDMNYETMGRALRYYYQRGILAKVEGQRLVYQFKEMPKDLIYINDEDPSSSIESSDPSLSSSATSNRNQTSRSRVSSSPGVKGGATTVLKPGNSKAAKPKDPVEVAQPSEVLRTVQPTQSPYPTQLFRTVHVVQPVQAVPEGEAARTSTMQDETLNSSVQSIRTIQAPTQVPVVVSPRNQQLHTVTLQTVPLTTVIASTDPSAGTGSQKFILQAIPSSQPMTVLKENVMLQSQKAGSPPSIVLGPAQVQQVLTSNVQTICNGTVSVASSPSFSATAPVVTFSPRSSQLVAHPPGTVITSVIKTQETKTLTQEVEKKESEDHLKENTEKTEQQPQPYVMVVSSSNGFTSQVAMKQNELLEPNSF
For a further assay, the target named is T5, EHF (Homo sapiens, UniProt Q9NZC4 1-300).
T5 sequence: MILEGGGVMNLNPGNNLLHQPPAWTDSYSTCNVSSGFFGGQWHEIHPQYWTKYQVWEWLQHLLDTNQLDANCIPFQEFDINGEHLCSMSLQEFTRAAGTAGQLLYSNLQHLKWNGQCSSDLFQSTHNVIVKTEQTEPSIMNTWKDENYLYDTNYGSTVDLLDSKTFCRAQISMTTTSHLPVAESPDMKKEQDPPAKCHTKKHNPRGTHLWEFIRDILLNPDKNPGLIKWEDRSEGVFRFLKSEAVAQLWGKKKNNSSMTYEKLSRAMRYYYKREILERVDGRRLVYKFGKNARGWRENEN
The settings on record: protein: recombinant; tags: N-terminal GST; dsDNA, one strand shown. The essentials: as §1

The target in another assay is SPI1 (Homo sapiens, UniProt P17947 1-270). The note with it: protein: recombinant; tags: N-terminal GST; dsDNA, one strand shown. The essentials:
as §1

In a further assay the target is SPIB (Homo sapiens, UniProt Q01892 1-262). The note with it: protein: recombinant; tags: N-terminal GST; dsDNA, one strand shown. Put shortly: as §1
Sequence of SPIB (Q01892 whole entry): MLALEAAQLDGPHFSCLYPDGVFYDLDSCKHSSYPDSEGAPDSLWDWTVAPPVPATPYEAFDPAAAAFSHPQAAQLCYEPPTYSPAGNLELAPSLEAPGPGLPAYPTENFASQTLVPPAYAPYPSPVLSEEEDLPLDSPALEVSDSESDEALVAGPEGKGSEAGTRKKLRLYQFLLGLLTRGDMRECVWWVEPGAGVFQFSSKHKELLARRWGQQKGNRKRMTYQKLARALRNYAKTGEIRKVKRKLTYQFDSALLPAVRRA
A further assay has as its target T6, ELK3 (Homo sapiens, UniProt P41970 1-407).
T6 sequence: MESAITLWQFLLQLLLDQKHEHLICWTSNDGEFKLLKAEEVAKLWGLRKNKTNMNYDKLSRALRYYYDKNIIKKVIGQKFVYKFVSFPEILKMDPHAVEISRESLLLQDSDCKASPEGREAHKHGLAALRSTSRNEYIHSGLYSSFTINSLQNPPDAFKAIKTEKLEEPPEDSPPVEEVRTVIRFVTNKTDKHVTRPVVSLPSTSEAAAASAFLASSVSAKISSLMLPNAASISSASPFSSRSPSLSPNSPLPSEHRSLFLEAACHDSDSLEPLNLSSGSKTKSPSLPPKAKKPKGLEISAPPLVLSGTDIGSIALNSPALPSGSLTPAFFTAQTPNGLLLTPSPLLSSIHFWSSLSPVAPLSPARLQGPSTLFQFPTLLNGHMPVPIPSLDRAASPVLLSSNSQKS
The settings on record: protein: recombinant; tags: N-terminal GST; dsDNA, one strand shown. The essentials:
as §1

The next assay addresses T7, FEV (Homo sapiens, UniProt Q99581 1-238).
T7 sequence: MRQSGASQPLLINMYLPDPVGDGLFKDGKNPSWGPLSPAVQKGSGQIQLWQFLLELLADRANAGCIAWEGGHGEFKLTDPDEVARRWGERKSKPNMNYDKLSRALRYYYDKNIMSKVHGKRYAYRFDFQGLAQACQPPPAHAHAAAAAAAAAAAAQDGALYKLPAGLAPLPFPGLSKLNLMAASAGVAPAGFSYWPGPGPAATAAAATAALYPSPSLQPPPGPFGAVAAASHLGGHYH
The settings on record: protein: recombinant; tags: N-terminal GST; dsDNA, one strand shown. Put shortly: as §1

For another assay, the target named is ETV5 (Homo sapiens, UniProt P41161 1-510). The settings on record: protein: recombinant; tags: N-terminal GST; dsDNA, one strand shown. The essentials: as §1
Sequence of ETV5 (P41161 whole entry): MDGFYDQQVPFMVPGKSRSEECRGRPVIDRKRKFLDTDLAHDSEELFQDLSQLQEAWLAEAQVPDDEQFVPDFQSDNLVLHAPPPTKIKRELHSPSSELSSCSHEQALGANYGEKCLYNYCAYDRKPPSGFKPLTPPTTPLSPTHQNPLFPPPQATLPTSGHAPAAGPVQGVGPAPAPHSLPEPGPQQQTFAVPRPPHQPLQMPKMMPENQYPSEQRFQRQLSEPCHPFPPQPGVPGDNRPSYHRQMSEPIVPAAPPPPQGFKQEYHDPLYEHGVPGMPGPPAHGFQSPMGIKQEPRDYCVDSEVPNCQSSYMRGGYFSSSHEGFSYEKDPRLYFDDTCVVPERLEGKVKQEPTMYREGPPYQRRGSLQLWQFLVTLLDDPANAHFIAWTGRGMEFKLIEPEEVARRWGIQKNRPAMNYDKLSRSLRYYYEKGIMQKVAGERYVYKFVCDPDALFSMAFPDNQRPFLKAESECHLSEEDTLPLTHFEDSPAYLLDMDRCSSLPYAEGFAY
A further assay has as its target HSF1 (Homo sapiens, UniProt Q00613 1-529). The settings on record: protein: recombinant; tags: N-terminal GST; chain copies: 3; dsDNA, one strand shown. Put shortly:
as §1

In a further assay the target is T8, SPIC (Homo sapiens, UniProt Q8N5J4 1-248).
T8 sequence: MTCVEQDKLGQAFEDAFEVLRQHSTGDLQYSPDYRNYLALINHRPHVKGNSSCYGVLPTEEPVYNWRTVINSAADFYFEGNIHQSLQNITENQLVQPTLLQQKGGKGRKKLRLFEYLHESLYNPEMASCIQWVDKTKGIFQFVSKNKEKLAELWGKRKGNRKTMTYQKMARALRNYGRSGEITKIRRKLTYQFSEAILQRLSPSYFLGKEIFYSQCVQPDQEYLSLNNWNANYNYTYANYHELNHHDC
The note with it: protein: recombinant; tags: N-terminal GST; dsDNA, one strand shown. Put shortly:
as §1

The target of a further assay is ELF4 (Homo sapiens, UniProt Q99607 1-663). The settings on record: protein: recombinant; tags: N-terminal GST; dsDNA, one strand shown. Put shortly: as §1
Sequence of ELF4 (Q99607 whole entry): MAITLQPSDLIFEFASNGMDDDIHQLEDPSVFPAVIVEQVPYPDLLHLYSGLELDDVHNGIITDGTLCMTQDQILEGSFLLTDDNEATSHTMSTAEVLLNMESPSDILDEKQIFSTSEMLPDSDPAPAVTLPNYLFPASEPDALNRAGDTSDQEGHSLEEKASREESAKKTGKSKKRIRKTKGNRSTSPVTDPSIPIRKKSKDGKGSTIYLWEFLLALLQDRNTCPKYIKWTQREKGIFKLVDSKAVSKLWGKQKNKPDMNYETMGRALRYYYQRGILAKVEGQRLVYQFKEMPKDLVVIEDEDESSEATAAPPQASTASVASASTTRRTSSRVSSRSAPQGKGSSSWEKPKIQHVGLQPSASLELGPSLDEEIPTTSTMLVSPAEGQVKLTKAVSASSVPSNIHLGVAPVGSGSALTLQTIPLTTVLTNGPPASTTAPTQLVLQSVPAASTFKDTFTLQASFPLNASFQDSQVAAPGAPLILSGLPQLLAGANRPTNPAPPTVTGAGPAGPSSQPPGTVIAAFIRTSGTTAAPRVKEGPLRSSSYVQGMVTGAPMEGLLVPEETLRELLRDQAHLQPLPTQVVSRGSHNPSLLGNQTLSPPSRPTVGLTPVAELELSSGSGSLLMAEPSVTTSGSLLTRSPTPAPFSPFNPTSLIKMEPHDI
In a further assay the target is T9, ELK4 (Homo sapiens, UniProt P28324-2 1-405).
T9 sequence: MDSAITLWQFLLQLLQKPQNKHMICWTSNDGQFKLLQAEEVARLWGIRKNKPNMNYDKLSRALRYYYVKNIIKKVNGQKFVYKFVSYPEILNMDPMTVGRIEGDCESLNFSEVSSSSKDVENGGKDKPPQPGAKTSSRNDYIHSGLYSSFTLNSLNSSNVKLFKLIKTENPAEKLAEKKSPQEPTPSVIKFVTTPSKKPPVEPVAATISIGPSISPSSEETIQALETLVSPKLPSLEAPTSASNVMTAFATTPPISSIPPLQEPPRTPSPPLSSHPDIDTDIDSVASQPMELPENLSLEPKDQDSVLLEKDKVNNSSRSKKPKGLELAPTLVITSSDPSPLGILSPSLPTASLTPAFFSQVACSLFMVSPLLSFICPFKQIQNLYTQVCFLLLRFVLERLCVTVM
The note with it: protein: recombinant; tags: N-terminal GST; dsDNA, one strand shown. Put shortly:
as §1

A further assay concerns the target T10, ETV2 (Homo sapiens, UniProt O00321 1-342).
T10 sequence: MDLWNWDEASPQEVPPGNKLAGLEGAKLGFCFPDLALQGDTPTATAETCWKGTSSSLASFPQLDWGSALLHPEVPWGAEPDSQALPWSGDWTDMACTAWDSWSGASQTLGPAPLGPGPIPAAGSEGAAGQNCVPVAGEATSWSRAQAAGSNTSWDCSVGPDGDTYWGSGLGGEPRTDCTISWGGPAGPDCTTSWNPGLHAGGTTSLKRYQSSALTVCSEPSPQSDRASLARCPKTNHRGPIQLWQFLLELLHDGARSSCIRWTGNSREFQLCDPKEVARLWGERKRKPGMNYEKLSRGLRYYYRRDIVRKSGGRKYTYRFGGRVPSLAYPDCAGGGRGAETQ
The settings on record: protein: recombinant; tags: N-terminal GST; dsDNA, one strand shown. Put shortly: as §1

A further assay addresses T11, ELF3 (Homo sapiens, UniProt P78545 1-371).
T11 sequence: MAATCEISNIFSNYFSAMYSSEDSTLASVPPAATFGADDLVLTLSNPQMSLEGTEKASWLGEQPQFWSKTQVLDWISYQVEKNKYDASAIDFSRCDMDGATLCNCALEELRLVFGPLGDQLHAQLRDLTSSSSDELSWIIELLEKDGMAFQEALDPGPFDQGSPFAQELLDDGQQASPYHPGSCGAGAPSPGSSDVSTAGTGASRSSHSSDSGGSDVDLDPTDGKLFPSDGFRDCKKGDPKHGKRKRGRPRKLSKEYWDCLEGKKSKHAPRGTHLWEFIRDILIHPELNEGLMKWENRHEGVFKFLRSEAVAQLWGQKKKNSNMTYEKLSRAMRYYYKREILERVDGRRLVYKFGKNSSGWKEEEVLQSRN
The note with it: protein: recombinant; tags: N-terminal GST; dsDNA, one strand shown. Put shortly: as §1

A further assay concerns the target CRX (Homo sapiens, UniProt O43186 1-299). The settings on record: protein: recombinant; tags: N-terminal GST; dsDNA, one strand shown. Put shortly:
as §1

The target in a further assay is ETV1 (Homo sapiens, UniProt P50549 1-477). The note with it: protein: recombinant; tags: N-terminal GST; dsDNA, one strand shown. The essentials: as §1
Sequence of ETV1 (P50549 whole entry): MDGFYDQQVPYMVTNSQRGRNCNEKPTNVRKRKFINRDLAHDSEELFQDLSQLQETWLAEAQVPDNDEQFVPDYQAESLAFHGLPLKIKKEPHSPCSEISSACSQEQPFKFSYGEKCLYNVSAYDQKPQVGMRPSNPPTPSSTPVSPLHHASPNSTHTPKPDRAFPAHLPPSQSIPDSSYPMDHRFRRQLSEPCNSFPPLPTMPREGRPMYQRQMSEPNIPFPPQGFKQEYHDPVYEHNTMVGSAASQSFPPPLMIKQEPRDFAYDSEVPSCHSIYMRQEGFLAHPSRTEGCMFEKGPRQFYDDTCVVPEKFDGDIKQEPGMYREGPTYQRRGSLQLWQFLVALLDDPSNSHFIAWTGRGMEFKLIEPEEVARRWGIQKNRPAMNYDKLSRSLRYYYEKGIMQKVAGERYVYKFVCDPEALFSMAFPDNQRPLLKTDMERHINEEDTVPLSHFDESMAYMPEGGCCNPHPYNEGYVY

Sequence of CRX (O43186 whole entry): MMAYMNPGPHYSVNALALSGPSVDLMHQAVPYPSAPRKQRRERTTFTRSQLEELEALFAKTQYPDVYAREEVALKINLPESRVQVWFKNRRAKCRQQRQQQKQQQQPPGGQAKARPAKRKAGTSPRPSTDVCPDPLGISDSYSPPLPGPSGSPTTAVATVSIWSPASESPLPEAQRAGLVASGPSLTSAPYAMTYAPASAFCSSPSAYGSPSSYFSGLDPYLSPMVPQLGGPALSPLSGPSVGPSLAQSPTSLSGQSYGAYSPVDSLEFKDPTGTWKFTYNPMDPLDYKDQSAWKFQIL
Sequence of HSF1 (Q00613 whole entry): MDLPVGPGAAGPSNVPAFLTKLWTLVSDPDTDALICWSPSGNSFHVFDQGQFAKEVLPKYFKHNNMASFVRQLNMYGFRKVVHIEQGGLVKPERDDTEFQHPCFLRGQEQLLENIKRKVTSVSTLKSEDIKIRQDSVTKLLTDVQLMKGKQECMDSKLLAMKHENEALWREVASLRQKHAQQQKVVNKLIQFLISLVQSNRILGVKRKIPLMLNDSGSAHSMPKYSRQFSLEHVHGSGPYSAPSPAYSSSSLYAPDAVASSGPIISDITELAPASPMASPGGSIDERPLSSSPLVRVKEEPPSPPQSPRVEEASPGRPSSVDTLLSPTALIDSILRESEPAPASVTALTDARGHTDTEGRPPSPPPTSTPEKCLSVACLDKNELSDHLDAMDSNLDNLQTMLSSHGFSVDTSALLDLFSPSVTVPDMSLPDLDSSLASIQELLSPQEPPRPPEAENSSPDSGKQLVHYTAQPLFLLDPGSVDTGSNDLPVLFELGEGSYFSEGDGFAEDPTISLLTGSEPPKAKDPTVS

TTCTGT: the binding signal is 1.26 fold enrichment (6-mer frequency, TF over GST control) in the assay with FLI1; 1.3 fold enrichment (6-mer frequency, TF over GST control) with ELK1; 1.3 fold enrichment (6-mer frequency, TF over GST control) in the assay with GABPA; 1.27 fold enrichment (6-mer frequency, TF over GST control) with ERG; 1.27 fold enrichment (6-mer frequency, TF over GST control) with ELF1; 1.25 fold enrichment (6-mer frequency, TF over GST control) with EHF. Further, the binding signal is 1.37 fold enrichment (6-mer frequency, TF over GST control) with SPI1; 1.22 fold enrichment (6-mer frequency, TF over GST control) with SPIB; 1.33 fold enrichment (6-mer frequency, TF over GST control) with ELK3; 1.27 fold enrichment (6-mer frequency, TF over GST control) in the assay with FEV; 1.26 fold enrichment (6-mer frequency, TF over GST control) with ETV5; 1.6 fold enrichment (6-mer frequency, TF over GST control) with HSF1. Besides, the binding signal with SPIC was 1.41 fold enrichment (6-mer frequency, TF over GST control); with ELF4, 1.3 fold enrichment (6-mer frequency, TF over GST control); with ELK4, 1.5 fold enrichment (6-mer frequency, TF over GST control); with ETV2, 1.35 fold enrichment (6-mer frequency, TF over GST control); with ELF3, 1.24 fold enrichment (6-mer frequency, TF over GST control); with CRX, 1.31 fold enrichment (6-mer frequency, TF over GST control). In the assay with ETV1, the binding signal was 1.32 fold enrichment (6-mer frequency, TF over GST control).
